# Several values for one entry are separate records, joined by “and”; a condition that tells them apart may be missing. Identical values can stand only once. The whole screen tested about 270,000 compounds, of which about 410 (0.15%) were called active. No stated cut-off is given here; in the data, active means activation above about 40%; inactive means the rest, inconclusive results apart. This excerpt belongs to a sample that is enriched for actives. Where a structure was tested more than once in an assay, its records may differ in their call.
# Tested on: Aedes aegypti neuropeptide Y-like receptor 7 (NPYLR7)
# Test: agonists of mosquito NPYLR7 receptor, primary screen, cell-based, Aedes aegypti, calcium fluorescence, mosquito biting behavior (AID 1259423);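 further: 0% = vehicle and 100% = reference agonist at the receptor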
# Conditions: HEK293T NPYLR7/Galpha15, GCaMP6s calcium fluorescence, at 10 µM, stronger effect = higher value
# [1] = measured here: Max-Min RFU normalised activation
Compound,activation,activation [1]
Cc1ccc(Sc2ncccc2C(=O)N2CCN(c3nccc(-c4cccc(C(F)(F)F)c4)n3)CC2)cc1,14% (inactive),18.9%
COC(=O)C1Cc2ccccc2CN1Cc1cccc(C(=O)N(C)C)c1 (stereo not given),1.77% (inactive),-13.5%
CCn1c(C2CCN(CCC3=C(C)CCCC3(C)C)CC2)nn(C)c1=O,14.4% (inactive),4.06%
Cc1ccc(CCC(=O)N2CCOC3(CNCCOC3)C2)cc1C (stereo not given),5.94% (inactive),6.1%
Cc1c(C(=O)NCc2ccc(C#N)cc2)sc(=O)n1Cc1ccc(C(=O)N(C)C)cc1,2.34% (inactive),-0.426%
COc1ccc(C(=O)C=Cc2ccc(F)c(F)c2)cc1F,2.38% (inactive),-4.33%
Cc1csc(=Nc2ccccc2)n1C1CCCC1,1.06% (inactive),7.29%
NC(=O)CN1C(=O)COc2ccccc21,-19.8% (inactive),-26.8%
COc1ccc(NCc2cccc(F)c2)cc1N1CCOC1=O,11.9% (inactive) and 1.76% (inactive),10.7% and -0.214%
NC(=O)[C@@H]1CN2CCN(C(=O)c3ccco3)C[C@@H]2[C@H]1c1ccccc1,2.73% (inactive),0.0894%
CCN(CC)C(=O)C1(C)CCN1C(=O)Cc1ccc(-c2ccccc2)cc1 (stereo not given),4.71% (inactive),3.32%
O=C(Nc1cccc(Cl)c1)c1cn(CC2CCCO2)cc2c(=O)n(-c3ccccc3)nc1-2 (stereo not given),6.66% (inactive),6.45%
CCOC(=O)Nc1cc(=O)c2cc(C)ccc2o1,0.463% (inactive),-6.18%
CCC(C)(NC(=O)C1Cc2ccccc2O1)c1nccs1 (stereo not given),-1.24% (inactive),-2.94%
COc1ccc(C(=O)Nc2cc(C(F)(F)F)ccc2Cl)cc1[N+](=O)[O-],1.83% (inactive),0.579%
CC(=O)Oc1ccc(Cn2c(C)c(C(=O)NCc3ccc(C(C)C)cc3)sc2=O)cc1,-6.93% (inactive),-8.16%
N#C/C(=C\c1ccc2noc(-c3ccccc3)c2c1)C(=O)Nc1ccccc1C#N,22.3% (inactive),18.1%
COCCCN1COc2ccc3c(c2C1)O/C(=C\c1cccc(OC)c1OC)C3=O,26.3% (inactive),20.7%
Cc1ccc(CNc2oc(-c3ccc(S(=O)(=O)N(C)Cc4ccccc4)cc3)nc2C#N)cc1,-0.355% (inactive),4.09%
CC(C)COCC(O)CN(Cc1cccn1C)CC1CCCO1 (stereo not given),43.6% (active),42.4%
CCCC(C(=O)OCCN(CC)CC)(c1ccccc1)c1ccccc1,3.25% (inactive) and -1.52% (inactive) and 68.5% (active),-42.8% and -5.9% and 58.4%
COCCN(CC(=O)N1CCc2sccc2C1c1ccccc1)C(=O)COCc1ccccc1 (stereo not given),1.27% (inactive),4.39%
COCCNC(=S)N(CCC#N)CCN(CCC#N)C(=S)NCCOC,-2.49% (inactive),-3.45%
CCN(CC)c1ccc2cc(-c3nnc(Nc4ccccc4F)s3)c(=O)oc2c1,-10.4% (inactive),-12.8%
Cn1nc(C(=O)N2CCCC(COc3ccccc3F)C2)ccc1=O (stereo not given),11.1% (inactive),4.67%
C/C=C/c1cc(C(=O)N2CCN(CCO)CC2)cc(OC)c1OC,2.68% (inactive),0.348%
CC(C)(Oc1ccc(Cl)cc1)C(=O)Nn1cnc2c(cnn2-c2ccccc2)c1=O,2.94% (inactive),-1.1%

Compound,activation,activation [1]
COc1ccccc1CNC1CC2CCC1(C)C2(C)C (stereo not given),7.42% (inactive),2.21%
CN1CC2(CCCN(C(=O)c3cccc(Cn4cccn4)c3)CC2)OC1=O (stereo not given),33.4% (inactive),15.5%
CC(C(=O)O)N1C(=O)/C(=C/c2ccccn2)SC1=S (stereo not given),-2.67% (inactive),-6.6%
CC(=O)N1CCN(C(=O)COc2c(C)cc(Br)cc2Cl)CC1,2.73% (inactive),1.6%
COc1ccc(C)c2sc(N(CCCN3CCOCC3)C(=O)c3ccc([N+](=O)[O-])cc3)nc12,-0.485% (inactive),-6.29%
COc1ccc(CC2c3cc(OC)c(OC)cc3CC[N+]2(C)CCC(=O)OCCCCCOC(=O)CC[N+]2(C)CCc3cc(OC)c(OC)cc3C2Cc2ccc(OC)c(OC)c2)cc1OC (stereo not given),41.9% (inactive) and -3.83% (inactive) and 69.2% (active),33.2% and 2.45% and 52.5%
CCCn1nccc1C(=O)Nc1cc2c(C)cc(=O)oc2cc1C,-4.21% (inactive),-5.15%
C/C(=N/Nc1nc2c(s1)CCCC2)c1ccc(Cl)cc1,0.513% (inactive),5.88%
Nc1c(Oc2ccccc2)cc(Nc2ccccc2)c2c1C(=O)c1ccccc1C2=O,-6.94% (inactive),-5.96%
CC(=O)N1CCC(C(=O)N2CCCC(C(=O)c3ccc(C(F)(F)F)cc3)C2)CC1 (stereo not given),0.616% (inactive),-1.09%
O=S(=O)(Nc1ccccc1OC(F)F)c1ccccc1F,-1.67% (inactive),-2.18%
CCOc1nc(-c2ccc(C(F)(F)F)cc2)n(-c2ccc(NCC(O)COCc3ccccc3)cc2)n1 (stereo not given),-2.33% (inactive),4.92%
CCc1nc2c(OCC=C(C)C)cccn2c1N(C)C(=O)c1ccco1,6.84% (inactive),-5.05%
COc1cc(C=C2C=c3c(O)cccc3=C2O)cc(Cl)c1O,203% (active),183%
CCCCN(C)C(=O)c1cnn(-c2ccccc2)c1,0.0336% (inactive),-1.33%
Cc1nc(N)sc1C(=O)N/N=C1\CCn2cccc21,4.89% (inactive),3.57%
N#CCc1nc2ncc(Br)cc2[nH]1,-4.5% (inactive),-5.31%
O=C(c1cnn(-c2ccccc2)n1)N1CCCC(COCc2ccccc2)C1 (stereo not given),97.3% (active),92.7%
CNC(=O)NC(=O)C(C)Sc1nnc(-c2ccco2)n1CCC(N)=O (stereo not given),1.74% (inactive),5.62%
CCCCCCC(=O)Nc1c(-c2ccc(OC)c(OC)c2)nc2cc(C)ccn12,-2.82% (inactive),4.02%
Cc1c(C(=O)N2CCCCC2CCc2ccc(O)cc2)oc2c(F)cccc12 (stereo not given),-1.59% (inactive),-5.83%
CCC(=O)Nc1cccc(OCC(=O)N2CCCC2c2nonc2C)c1 (stereo not given),-16.1% (inactive),-16.7%
Nc1[nH]n(-c2c(Cl)cc(Cl)cc2Cl)c(=O)c1N=Nc1cccc(C(F)(F)F)c1,-0.505% (inactive),-6.22%
CC1Cc2c(NC(=O)CSCc3ccccc3)nn(C)c2NC1=O (stereo not given),3.06% (inactive),-2.58%
C=C(C)Cn1c(C2CC(=O)N(c3ccccc3CC)C2)nc2ccccc21 (stereo not given),-1.84% (inactive),23.5%
Cc1ccc(CN(CCN2CCOCC2)CC(O)c2ccccc2)s1 (stereo not given),1.67% (inactive),15.8%
COc1ccc(C(=O)NCCn2ncc3c(=O)n(Cc4cccc(C)c4)cnc32)cc1,-1.65% (inactive),-7.02%

Compound,activation,activation [1]
Cc1ccc(F)c(-n2nnnc2CSCC(=O)NC(C)(C)C)c1,1.4% (inactive),3.68%
O=C1CCC(C(=O)N(Cc2ccc(F)cc2)C2CC2)=NN1c1ccccc1,2.48% (inactive),1.4%
COc1cccc(CSc2nnc(CNC(=O)Nc3cc(OC)cc(OC)c3)n2-c2ccc([N+](=O)[O-])cc2)c1,22.3% (inactive),16.8%
Cc1nn(-c2ccc(F)cc2F)c(C)c1CCC(=O)N1Cc2cccc3cccc(c23)C1,4.97% (inactive),3.44%
O=C(CCc1ccco1)N1CCc2onc(-c3ccc(C(F)(F)F)cc3)c2C1,3.67% (inactive),-10.1%
CC(C)c1ccc(C(=O)NCc2ccccc2CS(=O)(=O)N2CCOCC2)cc1,-3.68% (inactive),-3.21%
COc1ccc(C2SCCN2C(=O)c2cc3cc(Br)ccc3oc2=O)cc1 (stereo not given),1.99% (inactive),-4.59%
COc1ccc(C(CC(=O)N(C)Cc2cnccn2)c2ccccc2)cc1 (stereo not given),16% (inactive),4.14%
CCc1cc(=O)[nH]c(-n2nc(C)cc2NC(=O)C2c3ccccc3Oc3ccccc32)n1,10.2% (inactive),5.92%
O=C(Nc1ccc(C(F)(F)F)cc1)C1CCCN(c2ccc(-c3ccco3)nn2)C1 (stereo not given),-4.36% (inactive),-8.71%
O=C(c1ccc(-n2cnnn2)cc1)N1CCCC(N2CCCC2)C1 (stereo not given),6.38% (inactive),2.39%
O=C1NC(c2ccc3c(c2)OCO3)C(C(=O)c2ccccc2)C(O)(C(F)(F)F)N1 (stereo not given),42.8% (active),72%
CC(c1cccs1)N(C)C(=O)c1n[nH]c(C2CC2)c1Br (stereo not given),-2.08% (inactive),0.622%
Cc1c(F)cccc1C(=O)N1CCOC(c2ccccc2)C1 (stereo not given),0.877% (inactive),-1.3%
CN1CCOC(CCNC(=O)CCC(=O)N2CCCCCC2)C1 (stereo not given),1.36% (inactive),-0.93%
CCOC(=O)C1CCN(C(=O)CC2CSc3nc4c(c(=O)n32)CCCC4)CC1 (stereo not given),-0.315% (inactive),-2.68%
CC(C(=O)O)N1C(=O)/C(=C/c2ccc(N(C)C)cc2)SC1=S (stereo not given),64.5% (active),54.2%
Brc1ccc2nc(-c3ccccc3)c(NC3CCCCC3)n2c1,-4.85% (inactive),5.22%
N#CC1C(=N)SC(=N)C(C#N)C1c1ccco1 (stereo not given),-5.34% (inactive),-2.82%
N#Cc1cc(Cl)c(Cl)cc1C#N,9.21% (inactive),8.51%
CC(C)CC(NC1CCN(C(=O)c2ccccc2)CC1)c1ncnn1C (stereo not given),8.96% (inactive),6.07%
CC1=C(C(=O)Nc2ccccc2)C(c2ccc3c(c2)OCO3)NC(=S)N1 (stereo not given),4.23% (inactive),8.09%
N#CC1C(=N)SC(=N)C(C#N)C1c1cccc(O)c1 (stereo not given),51% (active),53%
Cc1ccn(-c2ccc(NC3CC4CCC3O4)nn2)n1 (stereo not given),7.09% (inactive),3.85%
O=c1c2ccccc2sn1CN1CCN(c2ccc(C(F)(F)F)cn2)CC1,10.9% (inactive),3.72%
CCC(CO)[n+]1c(C)cc(C=C2Sc3ccccc3N2CC)cc1C (stereo not given),56.5% (active),44.4%
